Source: PubChem BioAssay (several laboratories)
HIV RNase H inh: blocks HIV-1 RNase H cleavage of RNA/DNA duplex | P04585 | RT-RNase H RNA/DNA duplex cleavage, fluorescence | inhibition, % at 10 µM | hit rate 1.9% among 65,000; in the data active means inhibition above about 50%
RmlC RmlD mix: RmlC/RmlD inhibition, mixture screen | RmlC/RmlD coupled enzyme inhibition, 384-well mixture HTS | inhibition, % at 5.5 µM | hit rate 0.39% among 110,000; in the data active means inhibition above about 30%, passing the limit was not always enough
RmlCD artifact: RmlC/RmlD fluorescence artifact, counter-screen; shares compounds with RmlC RmlD mix; RmlC/RmlD assay fluorescence artifact counter-screen; calls only; hit rate 96% among 360; AID 1696; call rule not given here;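 further: compound alone with no enzyme and no substrates present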
* hit, by the source's call; i = inactive; / = not tested or not shown; + = active, no number. The full list was thinned out, with hits kept by preference.

SMILES	HIV RNase H inh	RmlC RmlD mix	RmlCD artifact
COCCCn1c(=NC(=O)c2ccncc2)c(C#N)cc2c(=O)n3cccc(C)c3nc21	-9	104*	+
COc1ccc(CCNC(=O)c2ccc(NS(=O)(=O)c3c(C)noc3C)cc2)cc1OC	-15	-11	/
Cc1c(Cl)cccc1N(CC(=O)NC1CCCCC1)S(C)(=O)=O	-1	52	/
C=C(CC1([C@@H](NP(=O)(c2ccccc2)c2ccccc2)[C@H]2C[C@@H]2CCCC)CC1)c1ccccc1	/	2	/
CCOC(=O)c1cc(OC(=O)c2ccccc2)n(-c2ccccc2)n1	/	-32	/
c1ccc2c(c1)nc1n2C2(N3CCOCC3)CCCC2C1N1CCOCC1 (stereo unspecified)	-17	/	/
CCOc1ccc(OCC)c(NC(=O)C2CCN(S(=O)(=O)c3cnc[nH]3)CC2)c1	-9	-16	/
O=c1cc(-c2ccccc2)c2ccc(O)c(CN3CCCCC3)c2o1	-1	4	/
CCOC(=O)CSC1=C(C#N)C(C)C2=C(CCCC2=O)N1 (stereo unspecified)	31	-6	/
NC(=O)c1nn(-c2ccccc2)nc1N	-8	43*	+
Cc1cccc(-n2c(=O)c(C#N)cc3c(=O)n4ccccc4nc32)c1	/	83*	+
O=C(c1cn(-c2ccccc2)nc1-c1ccncc1)n1nnc2ccccc21	14	-2	/
CCOC(=O)[C@@H]1[C@H]2COc3cc(OC)ccc3[C@@H]2N2C(=O)N(c3ccc(Cl)cc3)C(=O)[C@]12C	/	-17	/
CCCCOCCCn1c(N)c(C(=O)OCCOC)c2nc3ccccc3nc21	5	57*	+
O=C(CSc1ncnc2sc3c(c12)CCCCC3)NCc1ccco1	-12	11	/
CCNC(=O)NC(=O)COC(=O)c1ccccc1SCC(=O)NC(=O)NCC	4	+	+
N#Cc1ccccc1NC(=O)Nc1ccc(Cl)cc1	/	40*	+
CC(NC(=O)C(=O)NN=C1CCCCCCCCCCC1)c1ccccc1 (stereo unspecified)	/	0	/
CCc1c(C)[nH]c2c1C(=O)C(CN1CCOCC1)CC2 (stereo unspecified)	/	3	/
CCO[C@H]1OC(C(=O)N2CCOCC2)=C[C@@H](C)[C@@H]1CCCO	/	7	/
CSCCC(NC(=O)c1ccc(Cl)cc1)C(=O)NC(C)(C)C (stereo unspecified)	/	1	/
COc1ccc(OC)c(S(=O)(=O)NCc2ccccc2)c1	16	3	/
CCc1ccc(NC(=O)N(C2CCC(C)CC2)C2CCN(C(C)=O)CC2)cc1 (stereo unspecified)	4	8	/
CC(=O)Nc1c(NC(C)C)c2ccccc2oc1=O	/	8	/
COCCN(CCOC)Cc1c(O)ccc2c3c(c(=O)oc12)CCC3	-3	158	/
SMILES	HIV RNase H inh	RmlC RmlD mix	RmlCD artifact
CC(C)(C)N1OC2CC1c1nc3ccccc3n1C2 (stereo unspecified)	/	4	/
CCc1ccccc1NC1=NCC(=O)N1Cc1ccccc1	-30	4	/
C[C@@H]1CCC[C@@]2(O[C@@H](CCO)C[C@@H](O)[C@@H]2O)O1	/	-10	/
CC(C)C(=O)c1c(C(C)C)nn2ccccc12	/	2	/
CCOC(=O)c1nn(-c2ccc(F)cc2)c2nc(CC(C)C)c(C#N)c(=O)n12	/	51*	+
CCOC(=O)c1sc(NC(=O)CSc2nc(C)cc(C)n2)c(C#N)c1C	/	-8	/
COc1cc2c(cc1OC)-c1cc(OCCN3CCOCC3)nc(=O)n1CC2	0	61*	+
CCOc1cc(CNc2ncc(-c3ccc(OC)cc3)n2C)ccc1O	-2	-9	/
COCCCn1c(SCC(=O)NCc2ccccc2)nc2ccccc2c1=O	/	-5	/
Oc1ccccc1/C=N/c1c(-c2ccco2)nc2ccccn12	-24	39*	+
O=C(Nc1cc(N2CCOCC2)ncn1)Nc1cccc2ccccc12	-2	-3	/
Clc1ccccc1-c1nnc2sc(-c3ccncc3)nn12	-63	3	/
COc1cc(CCCN2C(=O)C(=O)NC[C@@H]2C(C)O)cc(OC)c1OC (stereo partly specified)	/	10	/
CC1(C)CCCN(C(=O)c2coc(=O)c(Br)c2)C1	20	54*	+
O=C(CSCC(=O)NCc1ccco1)NCc1ccco1	-11	-9	/
Cc1cccn2c(=O)c3cc(C(=O)NCc4cccnc4)c(=N)n(C(C)C)c3nc12	-36	33*	+
COc1ccc2[nH]c3nc(SCC(=O)Nc4ccc5c(c4)OCO5)nnc3c2c1	/	6	/
CCc1ccc(C(=O)COC(=O)c2ccc(-c3nnc(-c4ccccc4)o3)cc2)cc1	/	4	/
O=C1NC(=S)N/C1=C/c1cc([N+](=O)[O-])ccc1O	/	-4	/
O=C(c1ccccc1)N1CCN2C(=O)c3ccccc3C12c1ccc(Cl)cc1 (stereo unspecified)	/	3	/
COC(=O)c1ccc(NC(=O)CSCc2ccccc2C)cc1	/	-5	/
CN(C(=O)c1cccnc1)c1nnc(-c2ccccn2)s1	-5	42*	+
CC(C)CC(=O)O/N=C1\C(=O)N(Cc2ccc(Cl)cc2)c2ccc([N+](=O)[O-])cc21	/	3	/
CCc1c(C)c2cc(Cl)c(O)c(CN(CC)CC)c2oc1=O	-9	106*	+
Cc1cc(C(=O)OCCO)c(C#N)c(N)n1	-2	46*	+
SMILES	HIV RNase H inh	RmlC RmlD mix	RmlCD artifact
Cn1c2ccccc2c2nn(-c3ccccc3)c(=O)cc21	-6	25	/
Cc1sc2nc(SCC(=O)NCc3ccco3)n(Cc3ccccc3)c(=O)c2c1C	/	-5	/
O=C(Nc1ccc(-c2nc3cc(NC(=O)c4cccs4)ccc3o2)cc1)c1cccs1	/	93*	+
CCc1ccccc1NC(=O)CN1C(=O)C2CCCN2c2ncc(Cl)cc21 (stereo unspecified)	-3	5	/
CSc1ccc(/C=N/n2nnnc2N)cc1	-26	69*	+
COCCN(C(=O)C1CC1)c1nnc(-c2ccc(C)cc2)s1	/	-4	/
O=C(COC(=O)Cc1ccc(S(=O)(=O)N2CCOCC2)s1)Nc1ccc2c(c1)OCO2	/	8	/
O=C(NCc1nc2ccccc2[nH]1)C1=C[C@H](c2ccc(C(F)(F)F)cc2)C[C@H](OCCCCO)O1	/	-5	/
COCCCn1c(=N)c(C(=O)NC2CCCCC2)cc2c(=O)n3ccccc3nc21	/	49*	+
Cc1ccc(-c2nc3ccccc3n2C)o1	/	-7	/
COc1ccccc1-c1coc2c(CN3CCN(C)CC3)c(O)ccc2c1=O	-6	16	/
COc1ccc(S(=O)(=O)N(CCc2ccccc2)CC(=O)NC(C)C)cc1	/	-15	/
C=CCNc1oc(-c2cccs2)nc1C#N	/	108*	+
Cc1oc2c(CN3CCOCC3)c(O)ccc2c(=O)c1-c1ccccc1	1	39*	+
Cc1cc(=O)oc(C)c1C(=O)Nc1c(C)n(C)n(-c2ccccc2)c1=O	/	-4	/
CCOC(=O)N1CCN(C(=O)CCSc2ccccc2)CC1	-2	61	/
COc1cc(-c2nc3ccccn3c2/N=C/c2cc(OC)c(OC)c(OC)c2)ccc1O	/	44*	+
COCCCNC(=O)c1ccc2nc3ccccc3c(=O)n2c1	-5	34*	+
CCNc1cc2n(c(=O)n1)CCc1cc(OC)c(OC)cc1-2	-16	17	/
Cc1ccc(C(=O)O)cc1N=Cc1cc(Br)cc(Br)c1O	/	/	+
O=C(N/N=C/c1ccc(Br)o1)/C(=C/c1ccc([N+](=O)[O-])cc1)NC(=O)c1ccccc1	/	11	/
Cc1cc(=O)n2ccccc2c1C#N	/	104*	+
C=CCn1c(N)c(C(=O)N2CCN(C)CC2)sc1=S	29	-10	/
O=C(NCc1ccc(Cl)cc1Cl)C(=O)N1CCCCC1	/	-1	/
O=C(NCc1ccccc1)C1=C[C@@H](c2coc3ccccc3c2=O)C[C@@H](OCc2ccc(CO)cc2)O1	/	-10	/
